Screening results as filed in PubChem BioAssay.
The list is not random: actives were taken first. Their share in the collection is about 6.8%.
Tcruzi prolif – blocks T. cruzi growth in NIH3T3 culture; T. cruzi beta-gal in NIH3T3, GalScreen luminescence, 90 h; inhibition, % at 8.34 µM; actives 5.9% (n = 77,000); AID 624255;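 active means mean inhibition above about 93%, with at least 55% of replicates each passing it, limit read from the data, passing the limit was not always enough; inconclusive means only one of those two conditions holds; inactive means neither condition holds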
C diff growth – blocks growth of Clostridium difficile. Clostridium difficile clinical isolate growth, OD600, 24 h; active compounds read low. growth activity, negative = inhibition, % at 16 µg/mL (by protocol). actives 0.25% (n = 86,000). AID 1259249;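 active means mean growth activity at or below -80% and every replicate also at or below -80%; inconclusive means mean at or below -80% but some replicate above -80%; inactive means mean growth activity above -80%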
Pf Dd2 inh – inhibitors of Plasmodium falciparum Dd2 growth. P. falciparum Dd2 growth, SYBR Green, 72 h; active compounds read low. activity change, % at 10 µM. actives 2.3% (n = 94,000). AID 1159554; in the data active means activity change below about -80%; inconclusive means no clear call, values can overlap the other calls
Hits are given with their value; – = inactive; ? = inconclusive; · = not tested or not shown; ! = not active in a repeat.

SMILES	Tcruzi prolif	C diff growth	Pf Dd2 inh
COc1cccc(-c2cnc3c(c2)C(=O)N([C@H](C)CO)C[C@H](C)[C@H](CN(C)S(=O)(=O)c2cn(C)cn2)O3)c1	·	–	–
C/C=C/c1ccc2c(c1)O[C@H](CN(C)C(=O)CC)[C@H](C)CN([C@H](C)CO)S2(=O)=O	–	–	–
Cc1ccc(S(=O)(=O)N(C)C[C@@H]2OCCCC[C@@H](C)Oc3ccc(NS(=O)(=O)c4ccccc4)cc3C(=O)N([C@@H](C)CO)C[C@H]2C)cc1	–	–	–
C[C@@H]1CN([C@H](C)CO)C(=O)Cc2cc(NC(=O)Cc3cn(C)c4ccccc34)ccc2O[C@@H]1CN(C)S(=O)(=O)c1ccc(Cl)cc1	–	·	–
C[C@@H]1CN([C@H](C)CO)C(=O)c2cc(C#CC3CCCC3)cnc2O[C@H]1CN(C)C(=O)C1CCCCC1	–	–	–
COc1ccc(NC(=O)Nc2ccc3c(c2)CC(=O)N([C@@H](C)CO)C[C@H](C)[C@H](CN(C)CC2CC2)O3)cc1	–	–	–
COc1cccc(-c2ccc3c(c2)[C@@H]2[C@@H](CCN2C(=O)C2CCCC2)[C@H](CO)N3)c1	·	–	-86.3
CO[C@@H]1CN(C)C(=O)c2ccc(NC(=O)c3nc4ccccc4s3)cc2OC[C@@H](C)N(Cc2ccccc2)C[C@H]1C	·	·	-95.6
N#C[C@@H]1[C@H](c2ccc(-c3ccc(F)cc3)cc2)[C@@H](CO)N1c1nc(-c2ccccc2)cs1	·	–	–
C[C@H](CO)N1C[C@H](C)[C@@H](CN(C)C(=O)N[C@H](C)c2ccccc2)OCc2ccccc2-c2c(n(C)c3ccccc23)C1=O	–	–	-82
CCCNC(=O)C[C@@H]1CC[C@H]2[C@@H](COC[C@@H](O)CN2C(=O)Nc2ccc(Cl)c(Cl)c2)O1	–	-103!	–
C[C@@H]1CN([C@@H](C)CO)C(=O)c2cc(NS(=O)(=O)c3ccc(F)cc3)ccc2O[C@@H](C)CCCCO[C@H]1CN(C)C(=O)Nc1ccc(F)cc1	–	–	–
C[C@@H]1CN([C@H](C)CO)C(=O)c2cc(NS(=O)(=O)c3ccc(F)cc3)ccc2O[C@H]1CN(C)S(=O)(=O)c1cn(C)cn1	–	–	–
C[C@@H]1CN([C@@H](C)CO)C(=O)c2cc(NC(=O)c3ccncc3)ccc2O[C@@H](C)CCCCO[C@@H]1CN(C)Cc1ccc(C(F)(F)F)cc1	–	–	–
COc1cccc(NC(=O)N(C)C[C@H]2Oc3cc(C#Cc4ccncc4)ccc3S(=O)(=O)N([C@@H](C)CO)C[C@H]2C)c1	–	–	–
CO[C@H]1CN(C)C(=O)c2ccc(NC(=O)c3ccc(-c4ccccc4)cc3)cc2OC[C@@H](C)NC[C@H]1C	–	·	-86
COc1ccc2c3c(n(C)c2c1)[C@H](CO)N(C(=O)Nc1ccc(F)cc1)CC31CN(C(=O)c2ccc3c(c2)OCO3)C1	·	–	-89
C[C@H]1CCCCO[C@@H](CN(C)C(=O)Nc2ccc3c(c2)OCO3)[C@@H](C)CN([C@@H](C)CO)C(=O)c2cc(NC(=O)c3ccncc3)ccc2O1	–	–	–
Cc1ccc(S(=O)(=O)Nc2ccc3c(c2)C(=O)N([C@H](C)CO)C[C@H](C)[C@@H](CN(C)S(=O)(=O)c2ccccc2)OCCCC[C@H](C)O3)cc1	–	–	–
C[C@@H]1CN([C@H](C)CO)C(=O)c2cc(NC(=O)Nc3ccccc3)ccc2O[C@@H]1CN(C)Cc1ccc(C(F)(F)F)cc1	–	–	–
C[C@@H]1CN([C@@H](C)CO)C(=O)c2cc(NC(=O)CCC(F)(F)F)ccc2O[C@@H](C)CCCCO[C@@H]1CN(C)S(=O)(=O)c1ccc(Cl)cc1	–	–	-86
C[C@@H]1CCCCO[C@@H](CN(C)Cc2ccc(C(=O)Nc3ccccc3N)cc2)[C@@H](C)CN([C@H](C)CO)C(=O)c2cc(NC(=O)c3ccncc3)ccc2O1	·	–	-85
O=C(C[C@H]1CC[C@@H]2[C@H](COC[C@H](O)CN2C(=O)Nc2ccc(Cl)cc2)O1)NCC1CC1	–	–	–
C[C@H]1CN([C@@H](C)CO)C(=O)c2cccc(NC(=O)Nc3ccccc3)c2O[C@@H]1CN(C)Cc1ccc(Cl)c(Cl)c1	–	–	–
COc1ccc(NC(=O)Nc2ccc3c(c2)C(=O)N([C@H](C)CO)C[C@H](C)[C@H](CN(C)Cc2ccc(C(=O)Nc4ccccc4N)cc2)OCCCC[C@@H](C)O3)cc1	·	–	-87
SMILES	Tcruzi prolif	C diff growth	Pf Dd2 inh
COc1ccccc1S(=O)(=O)N(C)C[C@H]1OCc2ccccc2-c2c(n(C)c3ccccc23)C(=O)N([C@H](C)CO)C[C@@H]1C	–	–	-85
COc1ccc2c3c([nH]c2c1)[C@H](CO)NCC31CCN(C(=O)Nc2ccc3c(c2)OCO3)CC1	·	–	-94.2
CCS(=O)(=O)N1Cc2cc(C(=O)O)nc(-c3cccc(-c4ccc(C#N)cc4)c3)c2[C@@H]1CCO	·	–	–
COCC#Cc1ccc([C@@H]2[C@H](CO)N3CCCCN(S(=O)(=O)c4ccccc4C)C[C@@H]23)cc1	–	–	–
O=C(C[C@H]1CC[C@@H](NC(=O)CC2CC2)[C@H](CO)O1)NCc1ccc(Cl)cc1	–	·	–
COCC(=O)N1CCCCN2[C@H](C1)[C@H](c1ccc(C#Cc3ccccc3)cc1)[C@@H]2CO	–	–	–
Cc1ccc(S(=O)(=O)Nc2ccc3c(c2)C(=O)N([C@@H](C)CO)C[C@H](C)[C@@H](CN(C)C(=O)Nc2ccc(C(F)(F)F)cc2)OCCCC[C@H](C)O3)cc1	–	–	-82
CO[C@@H]1CN(C)C(=O)c2ccc(NC(=O)C3CCCC3)cc2OC[C@@H](C)N(C(=O)Nc2ccc(C(F)(F)F)cc2)C[C@H]1C	–	·	·
